Consider 31 molecules from ChEMBL document CHEMBL1157539, “Thousands of chemical starting points for antimalarial lead identification” (Nature, 2010).

What all share (format): functional
In assay [1] the test system is Plasmodium falciparum. The assay is described as follows: GSK_TCMDC: Inhibition of Plasmodium falciparum 3D7 in whole red blood cells, using parasite LDH activity as an index of growth. Test compounds present at 2uM.
In assay [2] the test system is Plasmodium falciparum. Description: GSK_TCMDC: Inhibition of Plasmodium falciparum Dd2 in whole red blood cells, using parasite LDH activity as an index of growth. Test compounds present at 2uM.
The subject of assay [3] is HepG2. The assay is described as follows: GSK_TCMDC: Percent inhibition of human HepG2 cell line. Test compounds present at 10uM.

For `O=C(NC(=S)Nc1cc(C(F)(F)F)cc(C(F)(F)F)c1)c1ccc(Cl)cc1`, the figures for the Inhibition in assay [1], in assay [2] and in assay [3] were 96%, 99% and 31%, respectively.
In the same order, the values of `Clc1ccc(Cl)c2[nH]c(CNCCCNc3nc4ccccc4[nH]3)cc12` are 100%, 39% and 88%.
In the same order, the values of `Cc1nnsc1C(=O)Nc1ccc(-c2cccc(-c3nc4cccc(C)c4[nH]3)c2)cc1` are 98%, 47% and 23%.
For `O=C(/C=C/c1ccc(Cl)c(Cl)c1)NC1CCN(CCNC(=O)c2cccc(Cl)c2)CC1.O=C(O)C(F)(F)F` the same measures were 100%, 45% and 22%.
As for `O=C(NOCc1ccccc1)c1cc(Cl)ccc1O`, the values for the Inhibition in assay [1], in assay [2] and in assay [3] were 83%, 0% and 2%, respectively.
In the same order, the values of `CCOC(=O)c1ccc(NCc2ccccn2)cc1` are 99%, 0% and 0%.
In the same order, the values of `CCc1cn(CCS(C)(=O)=O)c2ccc(C(=O)N[C@@H](Cc3ccccc3)[C@H](O)CNC(C)(C)CCCC(C)C)cc12.O=CO` are 87%, 96% and 16%.
In the same order, the values of `CC(=O)Nc1cccc(Nc2nccc(Nc3ccc(Oc4ccccc4)cc3)n2)c1.Cl` are 100%, 99% and 15%.
For the molecule `COc1cc2nc(NC3CCN(Cc4ccccc4)CC3)nc(N)c2cc1OC`, the Inhibition in assay [1] was determined as 100%; in assay [2], 30%; in assay [3], 27%.
In the same order, the values of `CC(=O)c1ccc(Nc2c(C(N)=O)cnc3cc(-c4c(C)noc4C)ccc23)cc1` are 99%, 44% and 0%.
For `Cc1nn(CC(O)Cn2c3ccc(Br)cc3c3cc(Br)ccc32)c(C)c1Br` (stereo not drawn) the same measures were 98%, 81% and 4%.
In the same order, the values of `CCC1CN2CCc3c([nH]c4ccccc34)C2CC1CC1=NCCc2c1[nH]c1ccc(OC)cc21.Cl` (stereo not drawn) are 100%, 68% and 99%.
In the case of `O=C(/C=N/O)Nc1ccccc1[N+](=O)[O-]`, the Inhibition in assay [1] is 99%; in assay [2] it was 0%; in assay [3], 0%.
For `O=C(Nc1ccc(Cl)c(Cl)c1)Nc1ccc(F)c([N+](=O)[O-])c1`, the Inhibition in assay [1] is 100%; in assay [2], 96%; in assay [3], 49%.
In the same order, the values of `COc1cc2nc(-c3ccc(Br)cc3)cc(N)c2cc1OC` are 98%, 69% and 90%.
For `C=CCc1cc(Cc2cnc(N)nc2N)c2ccc(C)nc2c1OC` the same measures were 96%, 0% and 11%.
For `COC(=O)c1cc(NC(=O)Nc2ccc(Cn3ncc(N4CCCNCC4)c(Cl)c3=O)cc2)cc(C(=O)OC)c1.O=C(O)C(F)(F)F` the same measures were 96%, 90% and 0%.
Take `Cc1cccn2c(=O)c3cc(C(=O)NC(C)c4ccccc4)c(=N)n(CCc4ccccc4)c3nc12` (stereo not drawn): the Inhibition was 100% in assay [1], 82% in assay [2] and 5% in assay [3].
For `CCOC(=O)C1=C(C)N=c2sc(=Cc3cc(Cl)ccc3O)c(=O)n2C1c1cc(OC)c(OC)cc1Br` (stereo not drawn) the same measures were 97%, 76% and 6%.
For `CN(CCc1ccccn1)c1cccc2c1nc(-c1cccnc1)n2CCNCc1ccccc1.O=C(O)C(F)(F)F` the same measures were 90%, 97% and 12%.
In the same order, the values of `CN1CCN(c2ccnc3ccc(NC(=O)Nc4cccc5ccccc45)cc23)CC1` are 100%, 96% and 0%.
As to `CS(=O)(=O)Nc1ccc2c(C3CCN(CCC4CCN(C(=O)/C=C/c5ccc(Cl)c(Cl)c5)CC4)CC3)c[nH]c2c1`, the Inhibition in assay [1] is listed as 99%; in assay [2], 63%; in assay [3] it was 35%.
For `O=C(O)C(F)(F)F.c1cc(CN2CCc3ccccc3CC2)cc(-c2c[nH]c3nc(NC4CCCC4)ncc23)c1` the same measures were 99%, 49% and 31%.
In the same order, the values of `Nc1nc(N)c2c(ccc3c2ccn3CC2CC2)n1` are 96%, 3% and 46%.
As to `Cc1ccc(CN2CCC(C(=O)Nc3ccc(-c4cc5ccccc5[nH]4)cc3)CC2)o1`, the results for the Inhibition in assay [1], in assay [2] and in assay [3] were 92%, 40% and 19%, respectively.
For `O=C(NCCCN1CCCC1=O)NCc1ccccc1` the same measures were 99%, 4% and 8%.
In the same order, the values of `CCCCCC(C)C(C)c1cc(OC(N)=O)c2c(c1)OC(C)(C)C=C2c1ccncc1` (stereo not drawn) are 96%, 0% and 81%.
In the same order, the values of `O=C(N[C@H]1CCN(Cc2ccc(OCCCN3CCCCC3)cc2)C1)c1cc(Cl)cc(Cl)c1` are 99%, 35% and 13%.
For `CC(Cc1ccc(C(=O)OCCOC(=O)c2ccc(CC(C)NCC(O)c3cccc(C(F)(F)F)c3)cc2)cc1)NCC(O)c1cccc(C(F)(F)F)c1` (stereo not drawn), the Inhibition in assay [1] is 98%; in assay [2] it was 86%; in assay [3], 10%.
For `CCCc1nc2c(N3CC(NC(=O)/C=C/c4ccccc4)C3)cccc2n1C1CC1` the same measures were 83%, 68% and 1%.
For `CCOC(=O)c1ccc(OCCOc2ccccc2)cc1` the same measures were 99%, 0% and 63%.
